Laboratory results published in PubChem BioAssay (NCI).
The panel holds about 79,000 compounds, 15% with a hit somewhere; the sample as a whole holds those more often. Calls of active or inactive are those of the source. Cut-off read from the data, not from the text of the source: active = growth inhibition above about 70%; inactive = the rest.

Assays:
[1] = NCI Yeast Anticancer Drug Screen. Data for the rad52 strain (AID 147);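 note: 0% = growth of vehicle-treated control cultures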; settings: S. cerevisiae rad52 mutant growth inhibition, hits give high values
How it was run: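 The repair-mutant yeast strain was incubated with compounds, then growth was read and inhibition derived relative to vehicle.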

[2] = NCI Yeast Anticancer Drug Screen. Data for the wt1 strain (AID 149);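 note: 0% = growth of vehicle-treated wt1 cultures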; settings: S. cerevisiae wt1 strain (SPY 50644) growth inhibition, hits give high values
How it was run: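 Compounds are added to wt1 yeast cultures. Growth is then measured. Inhibition is expressed relative to vehicle-treated controls.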

[3] = NCI Yeast Anticancer Drug Screen. Data for the rad50EPP+ strain (AID 151);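 note: 0% = growth of vehicle-treated control cultures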; settings: S. cerevisiae rad50 mutant strain, hits give high values
How it was run: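 Vehicle-normalised growth inhibition; rad50EPP+ yeast strain, altered in DNA damage repair, compound-treated.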

[4] = NCI Yeast Anticancer Drug Screen. Data for the mgt1 strain (AID 153); settings: S. cerevisiae mgt1 mutant growth inhibition, hits give high values
How it was run: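 Vehicle-normalized growth inhibition is determined in mgt1 yeast, a strain selected for a defined alteration in DNA repair or cell cycle control.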

[5] = NCI Yeast Anticancer Drug Screen. Data for the rad50 strain (AID 155);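 note: 0% = growth of vehicle-only cultures of the same strain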; settings: S. cerevisiae rad50 strain growth inhibition, hits give high values
How it was run: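 Inhibition values express reduced yeast growth in compound-treated cultures relative to vehicle-treated controls.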

[6] = NCI Yeast Anticancer Drug Screen. Data for the mec2-1 strain (AID 157); settings: S. cerevisiae mec2-1 strain, hits give high values
How it was run: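 Mutant yeast (mec2-1) grown with compound; growth inhibition relative to vehicle control reported.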

[7] = NCI Yeast Anticancer Drug Screen. Data for the rad14 strain (AID 159);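 note: 0% = growth of vehicle-treated control cultures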; settings: S. cerevisiae rad14 strain growth inhibition, hits give high values
How it was run: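 A mutant yeast strain defective in DNA damage repair is treated with compound; inhibition of its growth is scored against untreated, vehicle-exposed cultures.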

[8] = NCI Yeast Anticancer Drug Screen. Data for the sgs1 mgt1 strain (AID 161);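 note: 0% = growth of cultures given vehicle only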; settings: S. cerevisiae sgs1 mgt1 strain, hits give high values
How it was run: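 Yeast cells carrying a defined DNA-repair defect were exposed to test compounds. Growth inhibition was measured relative to vehicle-treated controls.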

[9] = NCI Yeast Anticancer Drug Screen. Data for the CLN2oe strain (AID 163);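 note: 0% = growth of vehicle-only control cultures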; settings: S. cerevisiae CLN2oe strain, hits give high values
How it was run: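 Compounds are applied to yeast harbouring a defined cell-cycle control change; reduced growth compared with vehicle-treated controls gives the value.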

[10] = NCI Yeast Anticancer Drug Screen. Data for the cln2 rad14 strain (AID 165);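 note: 0% = growth equal to vehicle treated cultures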; settings: S. cerevisiae cln2 rad14 strain, hits give high values
How it was run: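 Readout is yeast growth inhibition versus vehicle-treated controls, using a strain with cln2 and rad14 alterations exposed to compound.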

[11] = NCI Yeast Anticancer Drug Screen. Data for the bub3 strain (AID 167); settings: S. cerevisiae bub3 mutant strain, hits give high values
How it was run: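 Steps: expose the mutant yeast strain to compound; grow alongside vehicle-treated cultures; measure growth; express inhibition against the vehicle cultures.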

[12] = NCI Yeast Anticancer Drug Screen. Data for the wt2 strain (AID 169);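 note: 0% = growth of vehicle-treated yeast cultures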; settings: S. cerevisiae wt2 strain growth inhibition, hits give high values
How it was run: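 Against vehicle-treated controls, the growth of yeast exposed to each compound was compared, and the inhibition was recorded.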

[13] = NCI Yeast Anticancer Drug Screen. Data for the mlh1 strain (AID 171);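 note: 0% = growth of vehicle-treated control cultures of the same strain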; settings: S. cerevisiae mlh1 strain growth inhibition, hits give high values
How it was run: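 Measured: yeast growth. Reference: vehicle-treated controls. Organism: strain with a defined alteration affecting DNA damage repair or cell cycle control, treated with compound.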

[14] = NCI Yeast Anticancer Drug Screen. Data for the rad18 strain (AID 177); settings: S. cerevisiae rad18 mutant growth inhibition, hits give high values
How it was run: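 Vehicle-treated cultures served as the baseline for scoring compound-induced growth inhibition in DNA-repair-mutant yeast.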

[15] = NCI Yeast Anticancer Drug Screen. Data for the sgs1 strain (AID 173);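 note: 0% = growth of vehicle-only control cultures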; settings: S. cerevisiae sgs1 mutant, hits give high values
How it was run: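 Each compound was added to cultures of the altered yeast strain. Growth was recorded, and inhibition was derived by comparison with vehicle controls.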

[16] = at 5.0 µM (retest, dose inferred, filed as 0.5)
[17] = at 50.0 µM (retest, dose inferred, filed as 5.0)

Measured: growth inhibition

Cn1ccnc1Oc1ccc(Cl)cc1
inactive: [1]; at 1.2 µM -7% | [1]; at 3.7 µM -11% | [1]; at 11.0 µM 7% | [1]; at 33.0 µM 61% | [2]; at 1.2 µM 1% | [2]; at 3.7 µM 5% | [2]; at 11.0 µM 22% | [2]; at 33.0 µM 50% | [3]; at 1.2 µM -5% | [3]; at 3.7 µM -22% | [3]; at 11.0 µM 0% | [3]; at 33.0 µM 30% | [3]; at 100.0 µM 37% | [4]; at 1.2 µM -4% | [4]; at 3.7 µM -5% | [4]; at 11.0 µM 0% | [4]; at 33.0 µM 15% | [5]; at 1.2 µM -9% | [5]; at 3.7 µM -9% | [5]; [16] -121% | [5]; at 11.0 µM 3% | [6]; at 1.2 µM -2% | [6]; at 3.7 µM 0% | [6]; [16] -46% | [6]; at 11.0 µM 4% | [6]; at 33.0 µM 17% | [6]; [17] 26% | [6]; at 50.0 µM 58.3% | [7]; at 1.2 µM -5% | [7]; at 3.7 µM 4% | [7]; at 11.0 µM 26% | [7]; at 33.0 µM 46% | [8]; [16] -61% | [8]; [17] 37% | [8]; at 50.0 µM 32.1% | [9]; at 1.2 µM -8% | [9]; at 3.7 µM -3% | [9]; at 11.0 µM -2% | [9]; at 33.0 µM 16% | [10]; [16] -52% | [10]; [17] -6% | [10]; at 50.0 µM -55.4% | [11]; at 1.2 µM -6% | [11]; at 3.7 µM -3% | [11]; [16] -65% | [11]; at 11.0 µM 0% | [11]; at 33.0 µM 25% | [11]; [17] 55% | [11]; at 50.0 µM 38.1% | [12]; at 1.2 µM -7% | [12]; at 3.7 µM 7% | [12]; at 11.0 µM 30% | [13]; at 1.2 µM -11% | [13]; at 3.7 µM -4% | [13]; at 11.0 µM 0% | [13]; at 33.0 µM 45% | [14]; at 1.2 µM -7% | [14]; at 3.7 µM -1% | [14]; at 11.0 µM 6% | [14]; at 33.0 µM 55%
active: [1]; at 100.0 µM 97% | [2]; at 100.0 µM 97% | [4]; at 100.0 µM 98% | [5]; at 33.0 µM 76% | [5]; [17] 83% | [5]; at 50.0 µM 81.2% | [5]; at 100.0 µM 97% | [6]; at 100.0 µM 97% | [7]; at 100.0 µM 98% | [9]; at 100.0 µM 93% | [11]; at 100.0 µM 97% | [12]; at 33.0 µM 78% | [12]; at 100.0 µM 99% | [13]; at 100.0 µM 98% | [14]; at 100.0 µM 97%

O=[N+]([O-])c1ccc(=S)[nH]c1
active: [1]; at 100.0 µM 93% | [2]; at 100.0 µM 78% | [3]; at 33.0 µM 85% | [3]; at 100.0 µM 97% | [4]; at 100.0 µM 93% | [5]; [17] 99% | [5]; at 50.0 µM 98.8% | [5]; at 100.0 µM 86% | [6]; [17] 88% | [6]; at 50.0 µM 99.4% | [6]; at 100.0 µM 99% | [7]; at 100.0 µM 99% | [8]; [17] 100% | [8]; at 50.0 µM 98.2% | [11]; [17] 98% | [11]; at 50.0 µM 99.3% | [11]; at 100.0 µM 98% | [12]; at 100.0 µM 93% | [15]; at 33.0 µM 76% | [15]; at 100.0 µM 99% | [14]; at 100.0 µM 94%
inactive: [1]; at 1.2 µM 1% | [1]; at 3.7 µM 0% | [1]; at 11.0 µM -1% | [1]; at 33.0 µM 49% | [2]; at 1.2 µM -1% | [2]; at 3.7 µM -2% | [2]; at 11.0 µM -6% | [2]; at 33.0 µM 13% | [3]; at 1.2 µM 0% | [3]; at 3.7 µM -2% | [3]; at 11.0 µM 23% | [4]; at 1.2 µM -3% | [4]; at 3.7 µM -2% | [4]; at 11.0 µM 1% | [4]; at 33.0 µM 34% | [5]; at 1.2 µM 0% | [5]; at 3.7 µM -6% | [5]; [16] -5% | [5]; at 11.0 µM -5% | [5]; at 33.0 µM 28% | [6]; at 1.2 µM -2% | [6]; at 3.7 µM -1% | [6]; [16] -9% | [6]; at 11.0 µM -5% | [6]; at 33.0 µM 60% | [7]; at 1.2 µM -5% | [7]; at 3.7 µM -6% | [7]; at 11.0 µM -5% | [7]; at 33.0 µM 42% | [8]; [16] 32% | [9]; at 1.2 µM -1% | [9]; at 3.7 µM -8% | [9]; at 11.0 µM -8% | [9]; at 33.0 µM -10% | [9]; at 100.0 µM 67% | [10]; [16] 5% | [10]; [17] 55% | [10]; at 50.0 µM 37.6% | [11]; at 1.2 µM -6% | [11]; at 3.7 µM -7% | [11]; [16] 10% | [11]; at 11.0 µM -6% | [11]; at 33.0 µM 54% | [12]; at 1.2 µM 0% | [12]; at 3.7 µM 1% | [12]; at 11.0 µM 2% | [12]; at 33.0 µM 39% | [15]; at 1.2 µM 0% | [15]; at 3.7 µM 4% | [15]; at 11.0 µM 17% | [14]; at 1.2 µM -1% | [14]; at 3.7 µM 0% | [14]; at 11.0 µM -5% | [14]; at 33.0 µM 40%
